The source of these data is PubChem BioAssay.

Experiment [1] is described as follows: compounds binding Alexa647 anti-His antibody – biochemical, small-molecule microarray, 635 nm fluorescence, artefact control for SMM control protein annotation, primary screen (AID 1128).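 Also: score merges feature fluorescence with signal-to-noise for each printed compound spot.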 To be noted: higher = more signal.
The subject of experiment [2] is Human papillomavirus type 1a E7 protein (residues 1-88). As to the kind of experiment: HPV1a E7 small-molecule binders, primary screen, biochemical, small-molecule microarray, residues 1-88, 635 nm (AID 1129). To be noted: small-molecule microarray binding, fluorescence 635 nm; higher = more signal.
In experiment [3] the target is Focal adhesion kinase 1 (Homo sapiens) (UniProt Q05397). As to the kind of experiment: PTK2 protein binding on printed compound slides – biochemical, small-molecule microarray, 635/667 nm fluorescence, BSA, DTT, primary screen (AID 1130).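 Also: composite of spot emission at 667 nm and signal to noise over triplicate slides.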 To be noted: 635 nm fluorescence, higher = more signal.
Chain of Focal adhesion kinase 1 (Homo sapiens) (Q05397 whole entry, looked up): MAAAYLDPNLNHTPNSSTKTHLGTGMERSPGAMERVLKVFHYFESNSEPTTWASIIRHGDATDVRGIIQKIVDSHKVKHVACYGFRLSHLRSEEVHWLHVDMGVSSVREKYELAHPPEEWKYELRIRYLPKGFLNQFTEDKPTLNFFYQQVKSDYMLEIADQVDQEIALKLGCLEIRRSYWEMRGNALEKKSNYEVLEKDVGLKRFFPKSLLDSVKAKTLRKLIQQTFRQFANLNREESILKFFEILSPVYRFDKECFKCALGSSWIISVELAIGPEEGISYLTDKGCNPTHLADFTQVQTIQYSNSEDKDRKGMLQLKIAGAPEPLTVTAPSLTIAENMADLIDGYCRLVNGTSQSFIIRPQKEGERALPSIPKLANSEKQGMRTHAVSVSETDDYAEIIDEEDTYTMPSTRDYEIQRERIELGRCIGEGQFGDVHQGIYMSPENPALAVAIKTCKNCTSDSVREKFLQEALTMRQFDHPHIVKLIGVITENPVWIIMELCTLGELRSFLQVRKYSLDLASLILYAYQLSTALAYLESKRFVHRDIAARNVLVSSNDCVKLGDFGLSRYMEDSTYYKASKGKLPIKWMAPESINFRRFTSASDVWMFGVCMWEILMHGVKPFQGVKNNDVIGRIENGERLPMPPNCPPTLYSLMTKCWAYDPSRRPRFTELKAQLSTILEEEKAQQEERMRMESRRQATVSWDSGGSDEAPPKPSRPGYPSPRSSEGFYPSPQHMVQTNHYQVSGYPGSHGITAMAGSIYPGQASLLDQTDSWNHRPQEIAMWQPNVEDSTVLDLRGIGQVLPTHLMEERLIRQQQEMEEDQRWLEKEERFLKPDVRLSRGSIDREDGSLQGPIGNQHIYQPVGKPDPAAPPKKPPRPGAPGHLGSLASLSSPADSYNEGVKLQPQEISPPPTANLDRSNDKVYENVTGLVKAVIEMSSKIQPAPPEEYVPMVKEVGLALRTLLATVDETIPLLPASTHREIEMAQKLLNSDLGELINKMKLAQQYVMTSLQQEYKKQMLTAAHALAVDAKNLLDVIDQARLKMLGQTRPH
For experiment [4], the system named is Fibrinogen (Alexa647-labelled). As to the kind of experiment: Alexa647-fibrinogen binding to printed small molecules – biochemical, small-molecule microarray, 635/667 nm fluorescence, artefact control for SMM control-protein annotation, profiling panel (AID 1131).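 Also: z-score merges 667 nm fluorescence with per-spot signal-to-noise over triplicate slides.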 To be noted: fibrinogen-A647 binding fluorescence, higher = more signal.
The target in experiment [5] is Follistatin (Homo sapiens) (UniProt P19883). As to the kind of experiment: FST protein binding to printed compounds – biochemical, small-molecule microarray, 635/667 nm fluorescence, primary screen (AID 1132). To be noted: 635 nm fluorescence, higher = more signal.
Chain of Follistatin (Homo sapiens) (P19883 whole entry, looked up): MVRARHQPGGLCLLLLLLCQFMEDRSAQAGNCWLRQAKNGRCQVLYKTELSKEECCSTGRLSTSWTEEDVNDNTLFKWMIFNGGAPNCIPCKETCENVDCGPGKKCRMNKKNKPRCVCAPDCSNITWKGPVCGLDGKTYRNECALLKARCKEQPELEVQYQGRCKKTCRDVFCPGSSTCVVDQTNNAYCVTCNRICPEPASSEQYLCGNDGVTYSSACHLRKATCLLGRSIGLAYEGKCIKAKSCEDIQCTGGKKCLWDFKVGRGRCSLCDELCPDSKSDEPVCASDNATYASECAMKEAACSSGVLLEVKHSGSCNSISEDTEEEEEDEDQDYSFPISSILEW
Experiment [6] has as its target Fibroblast growth factor 2 (Homo sapiens) (UniProt P09038). As to the kind of experiment: basic fibroblast growth factor binding to printed compounds – biochemical, small-molecule microarray, 635/667 nm fluorescence, primary screen (AID 1133). To be noted: FGF2, fluorescence 635/667, higher = more signal.
Experiment [7] is described as follows: JC-1 mitochondrial potential readout, lung cancer cells – cell-based, A549, JC-1 fluorescence, basal, 24 h, 100 nL, profiling panel (AID 1138).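 Also: A549 lung adenocarcinoma cells under basal conditions with no added stimulus; test concentration not given here.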 To be noted: higher = more signal.
Experiment [8] concerns Lefty1. As to the kind of experiment: Lefty1 protein binding to printed compounds – biochemical, small-molecule microarray, 635/667 nm fluorescence, primary screen (AID 1139). To be noted: fluorescence 635/667, higher = more signal.
Experiment [9] concerns wheat germ agglutinin (Triticum aestivum), Alexa647-labelled. As to the kind of experiment: Alexa647-WGA lectin binding to printed small molecules – biochemical, small-molecule microarray, 635/667 nm fluorescence, artefact control for SMM control-protein annotation, profiling panel (AID 1140).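 Also: score merges 667 nm feature emission with signal to noise over triplicate slides.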 To be noted: WGA-A647 binding, 635 nm fluorescence, higher = more signal.
Experiment [10] concerns the target Luciferin 4-monooxygenase (Photinus pyralis) (UniProt P08659). As to the kind of experiment: inhibition of purified Photinus pyralis luciferase – biochemical, luminescence, purified enzyme, 2006 set, primary screen (AID 1141).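 Also: cell-free assay with purified firefly luciferase at 100 ng per well in PBS; test concentration not given here.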 To be noted: purified firefly luciferase, SteadyGlo luminescence, 30 min; higher = more signal, called active from +8 up or from −8 down.
The test system of experiment [11] is Wnt5a (protein binding on small-molecule microarray). As to the kind of experiment: small molecules binding Wnt5a protein – biophysical, small-molecule microarray, 635/667 nm fluorescence, primary screen (AID 1142).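 Also: fluorescence read at 667 nm with signal to noise per printed feature.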 To be noted: 635 nm fluorescence, higher = more signal.
The nature of experiment [12]: ATP-based viability of Huh7 replicon cells – cell-based, CellTiter-Glo luminescence, basal, 48 h, cytotoxicity control for HCV replication inhibitor project, primary screen (AID 1143).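 Also: Huh7 hepatoma cells carrying a hepatitis C replication reporter with no stimulus; test concentration not given here.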 To be noted: higher = more signal, called active from +8 up or from −8 down.
The nature of experiment [13]: Pseudomonas biofilm growth suppression – PAO1 strain, BacTiter-Glo luminescence, LB-PBS, primary screen (AID 1144). To be noted: P. aeruginosa PAO1 biofilm, 12 h, higher = more signal.
The nature of experiment [14]: basal CRE-LacZ reporter activity in PC12 – cell-based, unstimulated, primary screen (AID 1145). To be noted: no forskolin, luminescence, 4.5 h, higher = more signal, called active from +8 up or from −8 down.
Experiment [15] is described as follows: forskolin-driven CRE-LacZ activity in PC12 – cell-based, CRE-LacZ reporter, forskolin-stimulated, primary screen (AID 1146).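 Also: PC12 cells with 6xCRE LacZ reporter stimulated by forskolin 10 µM; beta-galactosidase reporter signal reflecting CREB driven transcription.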 To be noted: luminescence, 4.5 h, higher = more signal, called active from +8 up or from −8 down.
Experiment [16] concerns the target Streptavidin (Streptomyces avidinii) (UniProt P22629). As to the kind of experiment: compounds binding control protein streptavidin – biophysical, small-molecule microarray, 635/667 nm fluorescence, artefact control for SMM compound annotation, primary screen (AID 1147).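 Also: signal reflects streptavidin binding to arrayed compounds as a control protein.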 To be noted: higher = more signal.
Experiment [17] can be described thus: probe aInhba binding on compound microarray – biochemical, small-molecule microarray, 635/667 nm fluorescence, primary screen (AID 1148).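 Also: score merges 667nm spot fluorescence with signal-to-noise for antibody binding to printed compounds.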 To be noted: higher = more signal.
The target of experiment [18] is Torsin-1A (Homo sapiens) (UniProt O14656). As to the kind of experiment: TOR1A wild-type binding on microarray – cell lysate, small-molecule microarray, lysate, 635/667 nm, primary screen (AID 1149). To be noted: COS7 hTOR1A-WT lysate, 635 nm fluorescence, higher = more signal.
Chain of Torsin-1A (Homo sapiens) (O14656 whole entry, looked up): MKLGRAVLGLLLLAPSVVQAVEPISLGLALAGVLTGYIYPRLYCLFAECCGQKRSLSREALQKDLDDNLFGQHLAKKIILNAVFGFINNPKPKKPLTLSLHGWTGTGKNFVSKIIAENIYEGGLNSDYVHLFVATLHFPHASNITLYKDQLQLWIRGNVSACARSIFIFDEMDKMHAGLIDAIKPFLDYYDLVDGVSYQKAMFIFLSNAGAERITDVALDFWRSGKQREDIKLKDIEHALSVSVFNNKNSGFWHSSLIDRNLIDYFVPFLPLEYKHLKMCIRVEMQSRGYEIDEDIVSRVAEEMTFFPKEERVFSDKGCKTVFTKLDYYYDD
For experiment [19] the target is unchanged. As to the kind of experiment: torsin A mutant lysate binding on microarrays – cell lysate, small-molecule microarray, COS7 lysate, 635/667 nm fluorescence, primary screen (AID 1150).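 Also: score pools 667 nm emission and signal to noise measuring lysate protein binding.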 To be noted: COS7 hTOR1A mutant lysate, 635 nm fluorescence, higher = more signal.
For experiment [20], the system named is Sonic hedgehog protein (Shh). As to the kind of experiment: Sonic hedgehog microarray binding compounds – biochemical, small-molecule microarray, 635/667 nm fluorescence, primary screen (AID 1151).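 Also: Shh protein binding to compounds spotted on small-molecule microarray slides; score combines spot fluorescence intensity with signal-to-noise across triplicate slides.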 To be noted: 635 nm fluorescence, higher = more signal.

The source made the active and inactive calls. Unless noted, no rule for the calls is given here.

Chain of Luciferin 4-monooxygenase (Photinus pyralis) (P08659 whole entry, looked up): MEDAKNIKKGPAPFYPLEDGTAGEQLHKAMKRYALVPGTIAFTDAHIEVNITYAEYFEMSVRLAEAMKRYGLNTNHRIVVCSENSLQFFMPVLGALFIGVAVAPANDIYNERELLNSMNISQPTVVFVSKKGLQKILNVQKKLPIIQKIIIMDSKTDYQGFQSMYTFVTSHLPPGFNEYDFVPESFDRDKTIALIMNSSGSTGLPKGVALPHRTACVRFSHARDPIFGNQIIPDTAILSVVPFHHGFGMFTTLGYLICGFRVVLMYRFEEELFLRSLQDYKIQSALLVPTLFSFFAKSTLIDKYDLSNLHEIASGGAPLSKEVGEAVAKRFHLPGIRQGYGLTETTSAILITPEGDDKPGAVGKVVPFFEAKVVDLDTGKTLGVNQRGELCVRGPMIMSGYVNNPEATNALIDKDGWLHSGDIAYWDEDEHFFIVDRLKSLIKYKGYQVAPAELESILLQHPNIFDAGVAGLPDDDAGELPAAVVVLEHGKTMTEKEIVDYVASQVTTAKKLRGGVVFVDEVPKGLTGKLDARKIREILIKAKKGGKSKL
Chain of Streptavidin (Streptomyces avidinii) (P22629 whole entry, looked up): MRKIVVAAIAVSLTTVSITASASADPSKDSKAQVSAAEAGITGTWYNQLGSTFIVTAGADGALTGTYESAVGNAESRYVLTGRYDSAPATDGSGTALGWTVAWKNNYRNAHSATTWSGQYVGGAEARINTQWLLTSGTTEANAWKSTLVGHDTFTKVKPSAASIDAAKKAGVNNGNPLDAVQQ
Chain of Fibroblast growth factor 2 (Homo sapiens) (P09038 whole entry, looked up): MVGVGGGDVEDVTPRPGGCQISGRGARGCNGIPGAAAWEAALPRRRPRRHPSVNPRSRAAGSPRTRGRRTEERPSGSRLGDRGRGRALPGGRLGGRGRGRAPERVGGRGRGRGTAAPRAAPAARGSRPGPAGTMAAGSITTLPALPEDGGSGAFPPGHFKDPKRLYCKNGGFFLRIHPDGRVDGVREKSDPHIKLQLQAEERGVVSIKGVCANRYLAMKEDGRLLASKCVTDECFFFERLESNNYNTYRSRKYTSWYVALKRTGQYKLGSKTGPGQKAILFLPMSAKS

For `O=C(N1CCOCC1)[C@]1(CCS(=O)(=O)c2ccccc2)N=C(c2ccc(OCCCO)cc2)O[C@@H]1c1ccccc1`, the composite z-score is 2.94 in experiment [1]; 1.23 in [2]; 0.99 in [3]; 0.996 in experiment [4]; 1.25 in experiment [5]; 0.23 in experiment [6]. Moreover, the composite z-score is -0.588 in experiment [8]; 1.29 in [9]; 0.308 in experiment [11]; 0.947 in [16]; 0.212 in experiment [17]; 0.46 in experiment [18]. The composite z-score in experiment [19] is 0.77; in [20], -0.19. Besides, the z-score in experiment [7] is 1.1; in experiment [10], -1.55 (inactive); in [12], -2.3 (inactive); in [13], 0.863 (inactive); in [14], 1.1 (inactive); in experiment [15], 0.711 (inactive).
For the molecule `COC(=O)[C@@]1(Cc2ccc(F)cc2)[C@@H]2C(=CC(=O)[C@H]2CC(=O)C(=O)N2CCCC2)CN1C(=O)c1ccccc1`, the composite z-score in [1] was found to be 0.323; in experiment [2] it was 1.24; in experiment [3] it was 0.348; in [4], 0.998; in experiment [5] it was 1.26; in experiment [6] it was 0.674. Further, the composite z-score in experiment [8] is 0.903; in experiment [9], 1.23; in experiment [11] it was 1.74; in [16] it was 0.696; in experiment [17], 0.731; in experiment [18] it was 0.448. In addition, the composite z-score in [19] is 1.01; in experiment [20], 1.82. For the same molecule, the z-score was 0.711 in experiment [7]; -8.12 (active) in experiment [10]; -4.86 (inactive) in experiment [12]; 0.137 (inactive) in experiment [13]; -0.189 (inactive) in experiment [14]; 1.86 (inactive) in [15].
For the molecule `CCOC(=O)C1=CC[C@@H](c2ccccc2)N(S(=O)(=O)c2ccc(C)cc2)[C@@H]1C#N`, the composite z-score in experiment [1] was 2.09; in experiment [2], 1.15; in experiment [3], 0.165; in [4], 0.317; in [5], 0.351; in experiment [6], -0.501. Besides, the composite z-score in experiment [8] was -0.0273; in experiment [9], 0.72; in experiment [11] it was 0.0432; in [16], 0.814; in experiment [17], -0.128; in experiment [18], 0.0512. Further, the composite z-score in [19] was 0.291; in experiment [20], -0.0766. In addition, the z-score was 0.215 in [7]; -0.323 (inactive) in experiment [10]; -2.54 (inactive) in experiment [12]; -0.232 (inactive) in [13]; -0.266 (inactive) in experiment [14]; 40.6 (active) in experiment [15].
Regarding `O=C1O[C@H](c2ccccc2)[C@H](c2ccccc2)N2[C@H]1[C@@H](C(=O)O)[C@]1(C(=O)Nc3ccc(C#CC4(O)CCCCCC4)cc31)[C@H]2c1ccccc1OCCO`, the composite z-score in experiment [1] is 1.16; in experiment [2], 1.23; in [3], 0.854; in experiment [4], 0.924; in experiment [5], 0.729; in experiment [6] it was 0.435. Moreover, the composite z-score was determined as 0.664 in experiment [8]; 1.25 in [9]; 0.455 in experiment [11]; 1.41 in experiment [16]; 0.397 in experiment [17]; 0.541 in [18]. In addition, the composite z-score is -0.462 in experiment [19] and 0.721 in experiment [20]. The z-score in [7] was 0.833; in experiment [10], -3.82 (inactive); in [12], -2.05 (inactive); in experiment [13] it was 1.27 (inactive); in [14] it was 17.9 (active); in experiment [15], 21.5 (active).
